Results filed as inconclusive are left out. Entries that show only a call come without a potency. Unmarked numbers belong to inactive results. The source made the active and inactive calls. The call rests on the fitted dose curve; in most records, active means well fitted cell-killing curve with a large enough effect in the repeat runs; inconclusive means weak or mixed curves, or effect the other way; inactive means flat fitted curve, though single readings scatter.
assay: qHTS assay to identify small molecule agonists of the estrogen receptor beta (ER-beta) signaling pathway - cell viability counter screen (AID 1259380); conditions: ER-beta-bla HEK293T viability, CellTiter-Glo luminescence, 16 h; series mostly up to 92.4 µM; further: nearly all actives have a fitted effect of over 30% in size
Source text: National Center for Advancing Translational Sciences [NCATS]
NIH Chemical Genomics Center [NCGC]
U.S. Environmental Protection Agency [EPA]
National Institutes of Environmental Health Sciences [NIEHS]
National Toxicology Program [NTP]
U.S. Food and Drug Administration [FDA]
Estrogen receptor (ER), a nuclear hormone receptor, plays an important role in development, metabolic homeostasis and reproduction. Two subtypes of ER, ER-alpha and ER-beta, have similar expression patterns with some uniqueness in both types. Endocrine disrupting chemicals (EDCs) and their interactions with steroid hormone receptors like ER causes disruption of normal endocrine function. To identify the compounds that activate ER signaling, an ER beta-UAS-bla GripTite cell line (Life Technologies, Madison, WI, USA) containing a beta-lactamase reporter gene under the control of an UAS response element was used to screen Tox21 10K compound library. The cytotoxicity of the Tox21 compound library against the ER-beta-bla cell line was tested in parallel by measuring the cell viability using CellTiter-Glo assay in the same wells.
Tox21 Assay Protocol Summary:
ER-beta-UAS-bla HEK293T cells were dispensed at 2,000 cells/5 uL of assay medium containing 2% charcoal stripped FBS per well into black wall/clear-bottom 1536-well plates using a Multidrop Combi (ThermoFisher Scientific, Waltham, MA) dispenser. After the assay plates were incubated at a 37C and 5% CO2 for 6 hr, 23 nL of compounds dissolved in DMSO, positive controls or DMSO only was transferred to the assay plate by a Pintool station (Kalypsys, San Diego, CA). The plates were incubated at 37C and 5% CO2 for 16 hr. Then 1 uL of LiveBLAzerTM B/G FRET substrate was added using a BioRAPTR FRD (Flying Reagent Dispenser, Aurora Discovery, San Diego, CA) and then the plates were incubated at room temperature for 2 hours, and fluorescence intensity was measured by an Envision plate reader (PerkinElmer, Shelton, CT). For cell viability readout that measures cytotoxicity, 4 uL/well of CellTiter-Glo reagent was added into the assay plates using a FRD. After 30 min incubation at room temperature, the luminescence intensity in the plates was measured using a ViewLux (PerkinElmer) plate reader.
Potency means the concentration at half of the fitted maximal effect.

Q: With `O=C(O)c1cn(C2CC2)c2cc(Cl)c(F)cc2c1=O` as the molecule, how does the Potency read?
A: inactive

Q: Which Potency does the source give for `c1ccc(OCc2ccc(CCCN3CCOCC3)cc2)cc1` here?
A: inactive

Q: Which Potency does the source give for `O=C(c1ccccc1)c1ccc2n1CCC2C(=O)O` (stereo not given) here?
A: inactive

Q: Which activity change, negative = cytotoxicity does the source give for `CCCCCCCCCCCCCCCCCBr` here?
A: -0.948% [at 19 µM]

Q: For `Cc1cc(CC(=O)O)c(C)n1-c1ccc(Cl)cc1`, which Potency is on record?
A: 10.6 µM (active)

Q: With `Cc1cccc(Oc2ccccc2)c1` as the molecule, how does the Potency read?
A: 9.44 µM (active)

Q: For `O=S1(=O)N=C(O)c2ccccc21`, which Potency is on record?
A: inactive

Q: With `Cc1cccc(C(C)(C)C)c1O` as the molecule, how does the Potency read?
A: inactive

Q: Which Potency does the source give for `O=[N+]([O-])c1cc[n+]([O-])cc1` here?
A: 27.3 µM (active)

Q: Which Potency does the source give for `CCOc1cc(OCC)c(C(=O)CCC(=O)O)cc1OCC` here?
A: inactive

Q: With `C=CC(C)(CCC=C(C)C)OC(=O)c1ccccc1` (stereo not given) as the molecule, how does the Potency read?
A: inactive

Q: With `NCCCOCCOCCOCCCN` as the molecule, how does the Potency read?
A: 15.4 µM (active)

Q: With `Cc1ccc(C(=O)C(C)CN2CCCCC2)cc1` (stereo not given) as the molecule, how does the Potency read?
A: inactive

Q: Which Potency does the source give for `CCCCC(CC)(CO)CO` here?
A: inactive

Q: With `CCOC(=O)[C@H](CCc1ccccc1)N[C@H]1CCc2ccccc2N(CC(=O)O)C1=O` as the molecule, how does the Potency read?
A: 11.9 µM (active)

Q: Which Potency does the source give for `OCCC1CCCCN1` (stereo not given) here?
A: inactive

Q: Which Potency does the source give for `CCCC[C@H]1CN(CC2CCOCC2)C(=O)OC12CCN(C1(C)CCN(C(=O)c3c(C)ncnc3C)CC1)CC2` here?
A: inactive

Q: For `O=C(O)C1CCC(C(=O)O)CC1` (stereo not given), which Potency is on record?
A: inactive

Q: With `O=C(O)[C@@H]1[C@H]2C[C@H]3c4[nH]c5ccccc5c4CCN3C[C@@H]2CC[C@@H]1O` as the molecule, how does the Potency read?
A: inactive

Q: With `O=C(O)Cc1sc(-c2ccccc2)nc1-c1ccc(Cl)cc1` as the molecule, how does the Potency read?
A: 21.1 µM (active)

Q: For `Cn1sccc1=O`, which Potency is on record?
A: inactive

Q: With `O=C(O)c1cccc(N(Cc2cccnc2)c2ccc(OC(F)F)c(OC(F)F)c2)c1` as the molecule, how does the Potency read?
A: 48.6 µM (active)

Q: With `O=C(NN1CCCC1)NS(=O)(=O)c1ccc(Cl)cc1` as the molecule, how does the Potency read?
A: inactive

Q: For `S=C(S)NCCNC(=S)S`, which Potency is on record?
A: inactive

Q: With `CC(=O)c1c(C)c([N+](=O)[O-])c(C(C)(C)C)c([N+](=O)[O-])c1C` as the molecule, how does the Potency read?
A: inactive

Q: With `O=C(C(=O)c1ccc(Br)cc1)c1ccc(Br)cc1` as the molecule, how does the activity change, negative = cytotoxicity read?
A: 0.571% [at 19 µM]

Q: With `CC[C@@H]1C[C@H](N(Cc2cc(C(F)(F)F)cc(C(F)(F)F)c2)C(C)=O)c2cc(C(F)(F)F)ccc2N1C(=O)OC(C)C` as the molecule, how does the Potency read?
A: inactive

Q: For `CCCCCCc1ccc(N)cc1`, which Potency is on record?
A: 27.3 µM (active)

Q: For `CC(CN)CCCN` (stereo not given), which Potency is on record?
A: inactive

Q: Which Potency does the source give for `O=C(/C=C/c1ccc(O)c(O)c1)O[C@@H]1C[C@](O)(C(=O)O)C[C@@H](O)[C@H]1O` here?
A: inactive

Q: With `CCc1nn(C2CCCCC2)c2cc(C3(C#N)CCC(C(=O)O)CC3)ccc12` (stereo not given) as the molecule, how does the Potency read?
A: 8.63 µM (active)

Q: Which Potency does the source give for `Cc1ccc(C(C)c2ccc(C)c(C)c2)cc1C` here?
A: inactive

Q: Which Potency does the source give for `COc1ccccc1OC(=O)Oc1ccccc1OC` here?
A: 23.7 µM (active)

Q: Which Potency does the source give for `Oc1ccc2c(c1)OCO2` here?
A: inactive

Q: Which Potency does the source give for `CCCCCCCCCC=O` here?
A: inactive

Q: Which Potency does the source give for `CCOC(=O)CC(=O)c1cc(F)c(Cl)nc1Cl` here?
A: inactive

Q: With `C1=Cc2ccccc2C1` as the molecule, how does the Potency read?
A: inactive

Q: For `C=C(C)C(=O)OCCN(C)C`, which Potency is on record?
A: inactive

Q: With `O=c1c2ccccc2nnn1CCl` as the molecule, how does the Potency read?
A: inactive

Q: For `O=C(Nc1ccccc1)OCC(CN1CCCCC1)OC(=O)Nc1ccccc1` (stereo not given), which Potency is on record?
A: 26.6 µM (active)
